Shown are actives, neighbours in structure and some others; about 2.8% of the full set was active somewhere.
PAFAH1B2 inh: inhibitors of human PAFAH1B2. recombinant PAFAH1B2, FP-rhodamine activity probe, fluorescence polarization. inhibition, % at 3.39 µM. 1.2% of 340,000 active;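 active = inhibition above the mean of all tested compounds plus 3 SD, cut at about 24% in these data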
Target sequence (P68402 whole entry, looked up): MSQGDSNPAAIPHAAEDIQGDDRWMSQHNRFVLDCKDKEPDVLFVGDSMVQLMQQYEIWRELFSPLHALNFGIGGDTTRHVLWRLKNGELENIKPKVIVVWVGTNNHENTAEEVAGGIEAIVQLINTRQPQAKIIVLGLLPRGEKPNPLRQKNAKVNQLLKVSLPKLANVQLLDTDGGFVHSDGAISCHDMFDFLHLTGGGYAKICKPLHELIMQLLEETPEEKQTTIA
PME-1 primary: PME-1 (human) inhibition; AID 2130; inhibition, % at 5.9 µM; Q9Y570; recombinant PME-1, FP-Rh probe fluorescence polarization; 0.53% of 320,000 active;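 active = inhibition above the campaign mean of all compounds plus 3 SD, cut at about 26% in these data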;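 also: competitive labeling of PME-1 active site by serine hydrolase directed probe; inhibitors block probe labeling so polarization falls and inhibition rises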
Target sequence (Q9Y570 whole entry, looked up): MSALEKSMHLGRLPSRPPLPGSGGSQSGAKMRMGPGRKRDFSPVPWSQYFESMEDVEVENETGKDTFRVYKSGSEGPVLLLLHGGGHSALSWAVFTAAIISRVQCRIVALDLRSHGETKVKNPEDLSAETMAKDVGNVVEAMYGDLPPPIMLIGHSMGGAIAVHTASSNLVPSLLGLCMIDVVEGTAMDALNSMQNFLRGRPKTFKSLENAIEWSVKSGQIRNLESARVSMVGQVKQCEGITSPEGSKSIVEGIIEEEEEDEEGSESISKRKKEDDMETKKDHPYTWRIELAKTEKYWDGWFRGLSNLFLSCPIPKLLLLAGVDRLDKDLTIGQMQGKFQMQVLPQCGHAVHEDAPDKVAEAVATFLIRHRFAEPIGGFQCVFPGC
PAFAH2 inh: PAFAH2 (human) inhibition; Q99487; recombinant PAFAH2, FP-rhodamine activity probe, fluorescence polarization; inhibition, % at 3.39 µM; 0.99% of 340,000 active; AID 492956;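 active = inhibition above the mean over all tested compounds plus 3 SD, cut at about 30% in these data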;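 also: inhibitors block probe labeling of enzyme so polarization drops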
PAFAH1B3 FP inh: inhibitors of human PAFAH1B3; inhibition, % at 3.39 µM; 0.28% of 340,000 active; recombinant PAFAH1B3, FP-rhodamine probe, fluorescence polarization;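 active = inhibition above the screen-wide average of all tested compounds plus 3 SD, cut at about 25% in these data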
pPAFAH FP inh: pPAFAH (human) enzyme inhibition | Q13093 | inhibition, % at 3.39 µM | AID 463082 | 1.5% of 330,000 active | recombinant pPAFAH, FP-rhodamine probe fluorescence polarization;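 active = inhibition above the mean inhibition across the screen plus 3 SD, cut at about 25% in these data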;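 also: inhibitors block binding of the rhodamine activity-based probe so polarization drops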
Fam108B inh: Fam108B inhibition, counter-screen for RBBP9 inhibitors. 0.33% of 300,000 active. inhibition, % at 9.51 µM. recombinant Fam108B, FP-Rh probe fluorescence polarization;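 active = inhibition above the screen mean inhibition plus 3 SD, computed separately per campaign, cut at about 18% in these data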;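 also: inhibitors lower polarization as less probe binds the enzyme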
Numbers stand for hits; - = inactive; . = not tested or not shown.

SMILES	PAFAH1B2 inh	PME-1 primary	PAFAH2 inh	PAFAH1B3 FP inh	pPAFAH FP inh	Fam108B inh
CCNC(=S)N1CCN(CC)CC1	-	-	-	-	-	-
COc1cc(/C=N/NC(=S)Nc2cccc(S(=O)(=O)N(C)C)c2)cc(OC)c1O	-	29	-	-	-	-
COc1ccc(S(=O)(=O)N2CCCCCC2)cc1C(=O)NCc1ccccc1Cl	-	.	-	-	.	.
Cc1ccc(-c2cc(C(F)F)nc(NCc3cccs3)n2)cc1	-	-	-	-	-	-
COC(=O)C1=C(CSc2nc3c(cc2C#N)CN(C)CC3)OC(N)=C(C#N)C1c1ccc(F)cc1 (centres undefined)	-	-	-	-	26.1	-
COc1ccc(-n2cnc3cc(NS(=O)(=O)c4ccc(C)cc4)ccc32)cc1	-	-	-	-	-	-
COc1ccccc1NS(=O)(=O)c1ccc(N/N=C/c2ccccc2OCC(=O)O)c([N+](=O)[O-])c1	-	54.5	-	-	28.6	-
COc1ccc(/C=C/C(=O)Nc2cc(C(F)(F)F)ccc2Cl)cc1OC	-	-	-	-	-	-
O=S(=O)(c1ccc(Cl)cc1)c1cc(O)ccc1O	26.2	-	-	-	-	-
O=C(NNC(=O)C1CCN(Cc2ccccc2)CC1)c1cccc(Cl)c1	-	-	-	-	-	-
O=[N+]([O-])c1cc(-c2cnc3ccccc3n2)ccc1Oc1ccc(Br)cc1	54.1	-	-	-	-	-
O=C(CSc1nc(-c2ccccc2)cs1)NCCCN1CCCC1=O	-	.	-	-	-	.
COc1ccc(CC(=O)OCC(=O)NC2CCCCCC2)cc1OC	-	.	-	-	.	.
Cc1ccc(CN2C(=O)CSC2c2ccc(F)cc2)cc1 (centres undefined)	26	-	-	-	-	-
N#Cc1ccccc1NC(=O)CSc1nnc(-c2ccc(F)cc2)n1-c1ccccc1	25.7	.	-	-	.	.
CCOc1cc(C(=O)OCc2ccc([N+](=O)[O-])cc2)ccc1OCC(=O)N1CCOCC1	-	-	-	-	-	-
O=C(Cc1ccc(F)cc1)OCC(=O)N1CCN(S(=O)(=O)c2ccc(Cl)cc2)CC1	-	-	-	-	33	-
CC1(C)CC(=O)c2sc(NS(=O)(=O)c3ccc(Br)cc3)nc2C1	26.9	-	-	-	-	-
Cc1cccc(-c2nc3sc(C)cc3c(=O)o2)c1	-	-	73.5	-	33.1	-
O=C(c1sc2ccccc2c1Cl)N1CCN(c2ncccn2)CC1	-	28	-	-	-	-
COc1cc(/C=C/C(=O)OCC(=O)N2CC(=O)Nc3ccccc32)ccc1O	-	-	-	-	-	-
CNS(=O)(=O)c1ccc(NC(=O)C(CCSC)NC(N)=O)cc1 (centres undefined)	-	-	-	-	-	-
O=S(=O)(Nc1ccc(Cl)cc1)c1ccc2c(c1)CCO2	-	-	-	-	32	-
Cn1c(N)c(C(=O)COC(=O)C2CCCCC2)c(=O)n(C)c1=O	-	-	-	-	-	-
O=C(NCc1ccncc1)C12CC3CC(CC(C3)C1)C2	-	-	-	-	-	-
SMILES	PAFAH1B2 inh	PME-1 primary	PAFAH2 inh	PAFAH1B3 FP inh	pPAFAH FP inh	Fam108B inh
Oc1[nH]c2ccccc2c1N=Nc1cccc(Cl)c1	-	-	-	-	-	-
CN(C[C@@H](Cc1cccc2ccccc12)N(C[C@H](Cc1ccccc1)N(CCc1ccccc1)N=O)N=O)N=O	-	-	-	-	-	-
CCOC(=O)C(Cc1ccc(O)c([N+](=O)[O-])c1)N1C(=O)c2ccccc2C1=O (centres undefined)	-	.	-	-	.	.
CCN1C(=O)/C(=C\c2ccc(-c3ccc([N+](=O)[O-])cc3OC)o2)SC1=Nc1cccc(C(=O)O)c1	24.2	.	-	-	.	.
CCOC(=O)N1CCC(n2c(SCC(=O)c3ccccc3)nc3ccsc3c2=O)CC1	-	-	-	-	-	-
Cc1ccccc1-c1nc2sc(-c3ccccc3)cc2c(=O)o1	-	-	66.4	-	-	-
O=c1c(Cl)c(Cl)cnn1Cc1nnc(-c2ccc(Cl)cc2)o1	-	.	-	-	.	.
O=C(CSc1ccccc1)OCC(=O)N1CCN(C(=O)c2ccco2)CC1	-	-	-	-	25.5	.
CCOc1ccccc1NC(=O)C(=O)NCCC1=CCCCC1	-	-	-	-	-	-
CCCCNC(=O)COC(=O)c1ccc(F)cc1Cl	-	-	-	-	-	-
O=C(O)c1cc(N/N=C/c2ccc(-c3ccc(F)cc3)o2)ccc1Cl	-	-	-	-	31.3	-
COc1ccc(NS(=O)(=O)c2cccc(C(=O)N3CCN(C(=O)c4ccco4)CC3)c2)cc1	-	.	-	-	-	.
Cn1c(=O)oc2cc(S(=O)(=O)Nc3ccc(F)cc3)ccc21	-	-	-	-	26	-
CC1(C)NC(=O)N(CC(=O)N2CCN(c3ccc([N+](=O)[O-])cc3)CC2)C1=O	-	-	-	-	-	.
Cc1oc2c(O)c(O)ccc2c(=O)c1-c1ccc(Cl)cc1	-	-	-	-	30	-
COc1cc(/C=N/NC(=O)c2sc(N)c(C#N)c2C)cc(Br)c1O	-	31	-	-	-	-
COC(=O)CCc1c(C)c(C(=O)c2cc(OC)c(OC)c(OC)c2)c2ccccn12	-	-	-	-	-	-
Cc1ccccc1CS(=O)(=O)CCC(=O)N1CCN(c2ccc(N3CCOCC3)nn2)CC1	-	-	-	-	27	-
O=C(OCc1cn(-c2ccc(Cl)c(Cl)c2)nn1)c1ccccc1	-	-	78.5	-	-	-
O=C(Nc1ccc(N2CCOCC2)cc1)c1ccc(S(=O)(=O)NCc2ccco2)cc1	-	-	-	-	-	-
CCCCN(Cc1nc2ccccc2c(=O)[nH]1)C(=O)c1nn(C)c(=O)c2ccccc12	42.2	.	80.9	76.0	.	.
CN(C)C(=O)CCc1ccc2c3c([nH]c2c1)[C@]1(C)[C@@H](C(=O)N2CCCCC2)C[C@H](CC(=O)NCCN2CCOCC2)C(=O)N1CC3	-	.	-	-	-	.
O=C(NCC(c1ccco1)N1CCc2ccccc21)C(=O)Nc1ccc(F)cc1F (centres undefined)	-	-	-	-	-	-
O=C1NC(=O)/C(=C\c2ccccc2Oc2ccc(F)c(F)c2)S1	26	-	-	-	-	-
CN1CCN(C2=C(Cl)C(=O)c3ccccc3C2=O)CC1	39	.	57	66	.	.
COc1ccc(OC)c(Nc2nc(-c3sc(C)nc3C)cs2)c1	-	-	-	-	33	-
CCOC(=O)c1sc(N)c(C(=O)Nc2ccccc2OC)c1C	-	28.8	-	-	-	-
CCc1ccc2[nH]c(=O)c(C3C(C#N)=C(N)Oc4c3ccc3cccnc43)cc2c1 (centres undefined)	-	-	-	-	43	-
